Whole data set: some 68,000 sequences, median “fluorescence intensity (a.u.)” near 9,100, cut for the highest 2% near 16,000. Shown is part of a subset that was picked to be rich in the highest values.

Sequence of OsWRKY34 (Q0JBA9 entry or part of it): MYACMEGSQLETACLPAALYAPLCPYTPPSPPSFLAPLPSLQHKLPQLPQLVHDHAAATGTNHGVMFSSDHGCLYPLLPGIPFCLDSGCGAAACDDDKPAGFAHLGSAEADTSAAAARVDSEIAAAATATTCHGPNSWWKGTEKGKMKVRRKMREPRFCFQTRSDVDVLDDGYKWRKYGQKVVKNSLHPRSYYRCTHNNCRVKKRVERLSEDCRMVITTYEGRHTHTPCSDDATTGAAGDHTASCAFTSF

This assay has as its target OsWRKY34 (Oryza sativa, UniProt Q0JBA9 1-250). Kind of assay: protein-binding microarray (RPBM); PBS, 2% BSA, 51.3 ng/ul salmon testes DNA, 50 uM zinc acetate, 200 nM TF, 25 C, 1 h; high values mean tight binding. As to conditions: protein: recombinant; tags: N-terminal polyhistidine and DsRed monomer fusion (pET32a); label: CyDye5-dUTP incorporated in the synthesized complementary strand; 3' TTTTT single-stranded linker to array surface; dsDNA, one strand shown. The method in brief:
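The binding signal is fluorescence intensity per array feature (arbitrary units). Readings came from an Axon 4000B scanner after a washed, 2% BSA-blocked, double-stranded custom Agilent array had been incubated for 1 h at 25 °C with 200 nM protein and 50 µM zinc acetate. The protein was a Ni–NTA-purified transcription factor fused N-terminally to polyhistidine and DsRed, expressed in E. coli BL21-CodonPlus.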
For the sequence “ATATTTATGTGCCAAATATTGTCAATTGTTCCTCTTGTTACGGAGTCACCTAGTGCAG”, the binding signal is 9080 fluorescence intensity (a.u.).
Turning to “GCCACTCCTGACGTCAGCGTTGACTCGGTCAAACCCATCGCGGAGTCACCTAGTGCAG”, the binding signal is 19300 fluorescence intensity (a.u.).
For the sequence “ATGGGGTTGACTTTTTTTTAGGGATTGCTAGGTGCACCGTCGGAGTCACCTAGTGCAG”, the binding signal was 20100 fluorescence intensity (a.u.).
To “CTCTTGAACGTTGTCGCCCGCCGTTTCCCGCCGCTGTCTCCGGAGTCACCTAGTGCAG” belongs 18200 fluorescence intensity (a.u.); to “AGTGTTAGTTGACTGTTAGTCAAAGGTTAGTTTTTTTCGTCGGAGTCACCTAGTGCAG”, 9180 fluorescence intensity (a.u.); to “AAAGGTGGTGGTAGGGGATAGATCCGGGGCGGGCGGCATGCGGAGTCACCTAGTGCAG”, 23400 fluorescence intensity (a.u.).
On to “CGACTACTCGGCCGGCCACCTGCGCCGTCTCTACCCCGAGCGGAGTCACCTAGTGCAG”, for which the binding signal is 9320 fluorescence intensity (a.u.).
As to “ATTGTATTTCTATATGGACTCTGCTTTTTATTTTTCTCCGCGGAGTCACCTAGTGCAG”, the binding signal is 8930 fluorescence intensity (a.u.).
As for “CCCGGCCTTAGCATACTATTATTTTAGCACTAATCTTAACCGGAGTCACCTAGTGCAG”, the figure is 9300 fluorescence intensity (a.u.).
As for “TTGCAACGGATTTTACTGGGCTTATGGGCTTCTTTTATTGCGGAGTCACCTAGTGCAG”, the figure is 9700 fluorescence intensity (a.u.).
To “CACCTTCTTTTTCTCTCTCTCTCTCTCTCTCTTTCTCATCCGGAGTCACCTAGTGCAG” belongs 10300 fluorescence intensity (a.u.); to “CGTCGAGTATCTGTATCTCTAAGCATTTCTTGTTGACTTTCGGAGTCACCTAGTGCAG”, 10600 fluorescence intensity (a.u.); to “TCCGCCGCCGTCTCCGCCGCCTCCAGCCATCGATCCCGGCCGGAGTCACCTAGTGCAG”, 8250 fluorescence intensity (a.u.).
For the sequence “CCTTGTTTGCTCGGTTTTTGTAAGTTGAGGGACGGGTCATCGGAGTCACCTAGTGCAG”, the binding signal is 18700 fluorescence intensity (a.u.).
To “TTCCGTTTCTGTTCCGTTTGGTTTTTCCTTGTTCTTTCGGCGGAGTCACCTAGTGCAG” belongs 12900 fluorescence intensity (a.u.); to “AGTCAACAGGGAGGGTAAAATAAGAAAGCAACAGCAAGAGCGGAGTCACCTAGTGCAG”, 9730 fluorescence intensity (a.u.).
To “CGATCAACGTTTGACTATTTGTTTTATTCAAAATTTTTGTCGGAGTCACCTAGTGCAG” belongs 9460 fluorescence intensity (a.u.); to “TAAGACGTTTTGACTTTGGTCAAACTGTTTGGTCAAAGTCCGGAGTCACCTAGTGCAG”, 10600 fluorescence intensity (a.u.).
As for “GAATGTTGATGCTGTTGATGCATGCACCTGCCGAAGGCCGCGGAGTCACCTAGTGCAG”, the figure is 9170 fluorescence intensity (a.u.); as for “AGGAGGTGTTGTTTCTTGCGATCTTGGGTTGATTGATATGCGGAGTCACCTAGTGCAG”, 8460 fluorescence intensity (a.u.); as for “GGAGGGTGGAGGGCGGAGGACGGAGGTGGTGGCGCCGCGCCGGAGTCACCTAGTGCAG”, 9550 fluorescence intensity (a.u.).
Consider “CCTCCCTTGTTTTCTGTACCAATACGTGATGCACCGGTCTCGGAGTCACCTAGTGCAG”, for which the binding signal was 8440 fluorescence intensity (a.u.).
As for “AATGGTTTTATCGTTTTACGTGTGTACACCACTTATATATCGGAGTCACCTAGTGCAG”, the figure is 8060 fluorescence intensity (a.u.).
On to “AATGTATGACGCCGTTGACTTTTTAACAAATATTTGACATCGGAGTCACCTAGTGCAG”, for which the binding signal is 20300 fluorescence intensity (a.u.).
With “ACCTTCACTATTTTTTTTGATTTTTTTCTTTTTTTTTTAACGGAGTCACCTAGTGCAG”, the binding signal was 12200 fluorescence intensity (a.u.).
Regarding “GTGTCATTCTCCTCACACGCCGGTCTCCATGAGCGAGTTTCGGAGTCACCTAGTGCAG”, the binding signal was 8110 fluorescence intensity (a.u.).
As for “GGGGTGGCGGCGGCGGCTGCGCGCGGGCGGTGGCGCGGGGCGGAGTCACCTAGTGCAG”, the figure is 12000 fluorescence intensity (a.u.); as for “CTCTCATCCGATTCCTGCGTTTTTCCTGTGGTTCAATCATCGGAGTCACCTAGTGCAG”, 17900 fluorescence intensity (a.u.).
To “CACATGTTATTACCACCTCATTTTGCGTAAAACACTTAATCGGAGTCACCTAGTGCAG” belongs 8460 fluorescence intensity (a.u.); to “TCCACAACTGATTTTATTCCGACTTGTTTTTTTTTCTTTTCGGAGTCACCTAGTGCAG”, 10800 fluorescence intensity (a.u.).
Turning to “CGGAACCGCTCCTCGAGAAGCTCTCGAATTCCTCGTCGTCCGGAGTCACCTAGTGCAG”, the binding signal is 9310 fluorescence intensity (a.u.).
As for “CCCACATTTTTTCTTCTCACTTATATGTGGGTCCCATAATCGGAGTCACCTAGTGCAG”, the figure is 8640 fluorescence intensity (a.u.); as for “CTATGATTGGTCAAGTGCTGTTGCTATTTCTCTGCTGATACGGAGTCACCTAGTGCAG”, 10200 fluorescence intensity (a.u.).
To “ATCGTTATCTATTGCCGTATGTTATTTCGTTGTTCCGTCTCGGAGTCACCTAGTGCAG” belongs 8920 fluorescence intensity (a.u.); to “CTTCTTCTTGTCCTGCGCAACCGATGGGCGGGTTCTTGATCGGAGTCACCTAGTGCAG”, 18800 fluorescence intensity (a.u.); to “CCACTCACTCTGTGTTTCACTTGCTGCCTTTCAGTTGCAACGGAGTCACCTAGTGCAG”, 8820 fluorescence intensity (a.u.).
As for “TGTTTATCTATTTTGTGTTGGTATTATTATTTCTTGTATACGGAGTCACCTAGTGCAG”, the figure is 8850 fluorescence intensity (a.u.).
Regarding “GGTAGATTATATTAGGTTTTTCTTCGTGTTGTATTCACGACGGAGTCACCTAGTGCAG”, the binding signal is 8720 fluorescence intensity (a.u.).
As for “GGCTGCCCGCTCCTACATCCACATGCATGCTTCACACTGCCGGAGTCACCTAGTGCAG”, the figure is 8330 fluorescence intensity (a.u.); as for “ACCCACCACATCGACGCGACCACACTCCACACAAGCCATGCGGAGTCACCTAGTGCAG”, 10100 fluorescence intensity (a.u.); as for “GAGCTCCAAAGCTACGGTTTTTTTTTCTCTTTCTTTCTCACGGAGTCACCTAGTGCAG”, 9080 fluorescence intensity (a.u.).
As for “CTTTTTTCTCTGCGGGTTCTTCAATTATTCAGGGTTTCTTCGGAGTCACCTAGTGCAG”, the figure is 16800 fluorescence intensity (a.u.).
To “CTCACTTGCATCTTTCCAATATCTTAGTCATTCATTAATACGGAGTCACCTAGTGCAG” belongs 8520 fluorescence intensity (a.u.).

The values above are taken from article PMC7819943, “Rice protein-binding microarrays: a tool to detect cis-acting elements near promoter regions in rice”.
